Where “and” joins values, the source holds several entries; their conditions need not be identical. Equal entries are not always repeated. Results filed as inconclusive are left out. Calls of active or inactive are those of the source. Calls follow the shape of the dose curve; as a rule, active = well fitted inhibition curve with a large enough effect; inconclusive = small, poorly fitted or top-dose-only effect, or another doubt; inactive = flat fitted curve, though single readings scatter.
test: Confirmation Concentration-Response Assay for lipid storage modulators: for probe SAR round 2; settings: Drosophila S3 cells, BODIPY lipid droplet fluorescence, 18-24 h; series mostly up to 46.1 µM
Text: NIH Molecular Libraries Probe Production Centers Network [MLPCN] NIH Chemical Genomics Center [NCGC] MLPCN Grant: 1 R03 MH085686-01 Assay Submitter (PI): Beller, Mathias; Max-Planck-Institut fur Biophysikalische Chemie NCGC Assay Overview: Storing lipids as a reservoir for energy or the anabolism of elementary metabolites is a common feature of probably all cells and is conserved from bacteria to humans. The universal cellular lipid storage organelle is the so-called lipid storage droplet (LD). Although ubiquitous, LDs share a simple structure composed of a hydrophobic core that harbors the storage lipids, which is shielded by a droplet-specific phospholipid monolayer to which proteins are attached. The current model of LD biogenesis involves an incorporation of the lipid core into the membrane leaflets of the endoplasmic reticulum (ER) followed by a subsequent budding-like maturation of a LD, which ultimately pinches off. Once released, LD volume can increase by localized lipogenesis or fusion of existing droplets. Storage lipids are re-mobilized enzymatically by lipase activity. Lipase regulation in the adipocyte is heavily studied and involves multiple components including catecholamine signaling, the LD-associated proteins Perilipin and comparative gene identification-58 (CGI-58) and at least two lipases named hormone sensitive lipase (HSL) and adipocyte triglyceride lipase (ATGL). LD regulation outside of the adipocyte is poorly understood and only few components are known. However, there is an urgent need to learn more about ectopic fat depots as mislocalized storage of lipids, for example in the liver or muscle, is an eminent health problem associated with insulin resistance or the metabolic syndrome. We developed a laser-scanning cytometer assay to enable 1,536-well screening and combined the results of the small molecules screen with an RNAi database based on lipid storage.
We dispensed 4 uL of cells at 1.25 x 10^6 cells/mL into LoBase Aurora COC 1,536-well plates (black walled, clear bottom) with a bottle-valve solenoid-based dispenser (Aurora) to obtain 5,000 cells/well. Triacsin C (Sigma-Aldrich T-4540), an inhibitor of long-chain fatty acyl CoA synthetase that blocks synthesis of triglycerides, was used as a positive control for lipid under-storage. A total of 23 nL of compound solution of different concentrations were transferred to the assay plates using a Kalypsys pin tool equipped with a 1,536-pin array containing 10-nL slotted pins (FP1S10, 0.457-mm diameter, 50.8 mm long; V&P Scientific). One microliter of oleic acid (400 uM) was added, and the plate was lidded with stainless steel rubber gasket lined lids containing pinholes. After 18-24 h incubation at 24 degree Celsius and 95% humidity, 4 uL of the dyes BODIPY 493/503 (Molecular Probes) and the Cell Tracker Red CMTPX dye (Molecular Probes) were added to the wells to stain lipid droplets and enumerate cell number, respectively. Fluorescence was detected by excitation of the fluorophores with a 488-nm laser on an Acumen Explorer (TTP Lab Tech). The total intensity in channel 1 (500-530 nm) reflected lipid droplet accumulation. Cells were detected using channel 3 (575- 640 nm) with 5-um width and 100-um depth filters. The ratio of the total intensity in PMT channel 1 over total intensity of channel 3 was also calculated. Percent activity was computed relative to an internal control (100% inhibited lipid droplet deposition due to the presence of 20 uM Triacsin C), which was added to 32 wells/plate.

Potency, inactive:
CCOC(=O)C1CCN(C(=O)C(C)(C)NC(=O)Nc2ccc(CN3CCOCC3)cc2)CC1
CC(C)(NC(=O)Nc1ccccc1Cl)C(=O)N1CCC(C(=O)O)CC1

Potency, active:
COc1cccc(-n2ncc3c2CCCC3NC(=O)c2ccccn2)c1 (stereo unspecified) 2.5 nM
CCOC(=O)C1CCN(C(=O)C(C)(C)NC(=O)Nc2ccc(Cl)cc2Cl)CC1 445 nM
CCOC(=O)C1CCN(C(=O)C(C)(C)NC(=O)Nc2ccc(Oc3ccccc3)cc2)CC1 353 nM
CCOC(=O)C1CCN(C(=O)C(C)(C)NC(=O)Nc2ccc(C(F)(F)F)cc2Cl)CC1 141 nM
CCOC(=O)C1CCN(C(=O)C(C)(C)NC(=O)Nc2cccc(OC)c2)CC1 4450 nM
O=C(NC1CCCc2c1cnn2-c1ccc(F)cc1F)c1ccccn1 (stereo unspecified) 315 nM and 6.3 nM
O=C(NC1CCCc2c1cnn2CCO)c1ccccn1 (stereo unspecified) 1580 nM
CCOC(=O)C1CCN(C(=O)C(C)(C)NC(=O)Nc2ccc(F)c(F)c2)CC1 1990 nM
CCOC(=O)C1CCN(C(=O)C(C)(C)NC(=O)Nc2ccc3sccc3c2)CC1 12500 nM
CCOC(=O)C1CCN(C(=O)C(C)(C)NC(=O)Nc2ccc3c(c2)CCC3)CC1 12500 nM
O=C(NC1CCCc2c1cnn2-c1ccc(F)cc1F)c1ccccc1 (stereo unspecified) 25 nM
CCNC(=O)C1CCN(C(=O)C(C)(C)NC(=O)Nc2ccccc2Cl)CC1 14100 nM
CCOC(=O)C1CCN(C(=O)C(C)(C)NC(=O)Nc2cccc(-c3csc(C)n3)c2)CC1 25000 nM
CC(C)(C)OC(=O)NCCOCCOCCOc1ccc(-n2ncc3c2CCCC3NC(=O)c2ccccn2)cc1 (stereo unspecified) 1.8 nM
CC(C)(C)OC(=O)NCCOCCOCCOCCn1ncc2c1CCCC2NC(=O)c1ccccn1 (stereo unspecified) 158 nM
CCOC(=O)C1CCN(C(=O)C(C)(C)NC(=O)Nc2ccc3ccccc3c2)CC1 4990 nM
CCOc1ccc(CCNC(=O)c2cc3sccc3n2Cc2cccc(C)c2)cc1OCC 2.2 nM
COc1ccc(-n2ncc3c2CCCC3NC(=O)c2ccccn2)cc1 (stereo unspecified) 1.6 nM
CCOC(=O)C1CCN(C(=O)C(C)(C)NC(=O)Nc2cccc(C(=O)OC)c2)CC1 7050 nM
CCN(CC)C(=O)C1CCN(C(=O)C(C)(C)NC(=O)Nc2ccccc2Cl)CC1 15800 nM
CCOC(=O)C1CCN(C(=O)C(C)(C)NC(=O)Nc2ccccc2Cl)CC1 705 nM
O=C(N[C@H]1CCCc2c1cnn2-c1ccc(F)cc1F)c1ccccn1 22300 nM
O=C(NC1CCCc2c1cnn2-c1cccc(O)c1)c1ccccn1 (stereo unspecified) 5 nM
O=C(NC1CCCc2c1cnn2-c1ccc(O)cc1)c1ccccn1 (stereo unspecified) 0.7 nM
CC(C)(C)OC(=O)NCCOCCOCCOc1cccc(-n2ncc3c2CCCC3NC(=O)c2ccccn2)c1 (stereo unspecified) 5.6 nM
O=C(NC1CCCc2c1cnn2-c1ccc(F)cc1F)c1cccs1 (stereo unspecified) 6.3 nM
CCOC(=O)C1CCN(C(=O)C(C)(C)NC(=O)Nc2ccc(N(C)C)cc2)CC1 5600 nM
CCOC(=O)C1CCN(C(=O)C(C)(C)NC(=O)Nc2ccc(-c3ccccc3)cc2)CC1 1410 nM
CCOC(=O)C1CCN(C(=O)C(C)(C)NC(=O)Nc2ccc(OC)c(Cl)c2)CC1 7910 nM
